Screens deposited in PubChem by University of Kansas High Throughput Screening Laboratory.
mHTT-CaM PPI inh: mutant huntingtin-calmodulin interaction inhibitors – biochemical, AlphaScreen, primary screen. AlphaScreen His-mHTT/GST-CaM binding, luminescence. P42858. AID 1671202, 2021. hit rate 3.6% among 190,000. inhibition, % at 15 µM;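 further: 0% = both proteins with DMSO and 100% = one protein alone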
Pf apPOL block: Pf-apPOL inhibitors, biochemical, fluorescence; Plasmodium falciparum apicoplast DNA polymerase (apPOL); Recombinant Pf-apPOL, molecular beacon fluorescence, 1.5 h; inhibition, % at 10 µM; hit rate 0.25% among 210,000; AID 1794808, 2022
* marks the source's active call; other numbers are inactive results; . = no result shown; + = active, no number; ! = not active in a repeat. Hits are enriched below; roughly 3.6% of the tested compounds scored in any of these assays. No stated cut-off is given here; in the data, active means inhibition above about 50%; inactive means the rest.

SMILES	mHTT-CaM PPI inh	Pf apPOL block
Cc1ccccc1/C=C1\C(=O)Nc2ccc(F)cc21	100*	-10
N#Cc1c(N2CCOCC2)nsc1-c1ccccc1Cl	.	-8
CCn1c(N2CCC(C(=O)Nc3ccc(F)cc3)CC2)cc(=O)n(C)c1=O	28	-6
Cc1cccc(Nc2nccc(C3CCCN(C(=O)c4ccc(C#N)cc4)C3)n2)c1 (stereo not drawn)	14	-5
CCC(=O)Nc1cccc(NC(=O)c2ccc(I)cc2)c1	-4	4
Cc1ccc(-c2ccc(CN3C(CC(C)C)C(=O)N(Cc4cn(CCC5OCCO5)nn4)CCS3(=O)=O)cc2)cc1 (stereo not drawn)	23	-13
CN(C(=O)c1cccc([N+](=O)[O-])c1)c1nnc(C23CC4CC(CC(C4)C2)C3)s1	22	8
C=CCN1C(=O)/C(=C\c2ccccc2)SC1=Nc1cccc([N+](=O)[O-])c1	5	-11
COc1ccc(NC(=O)CN(C)S(=O)(=O)c2ccc3[nH]c4c(c3c2)CCCC4)cc1	56*	-3
Oc1c(C=NCCc2ccccc2)[nH]c2ccc(Br)c(Cl)c12	86*	-1
CCc1cc2c(=O)c(-c3ccc4c(c3)OCO4)c(CC)oc2cc1OC(C)C	-8	3
Cc1ccc(-c2ccc(/C=C/C(=O)c3ccco3)o2)cc1	31	-14
O=C(C1CCN(c2ccncc2)CC1)N1CCN(c2cccc(C(F)(F)F)c2)CC1	7	1
COC(=O)c1sc(-c2ccccc2)cc1NC(=O)c1ccccc1[N+](=O)[O-]	5	1
Cc1cccc(COC[C@H](Cc2ccccc2)N2CCN(C(=O)c3cc(Cl)cc(Cl)c3)CCC2=O)c1	0	-2
CCn1cc2c3c(cccc31)CN(C(=O)COc1ccc(F)cc1)CC2	74*	-6
O=[N+]([O-])c1cccc(N2COc3ccc(Cl)cc3C2)c1	54*	1
COc1ccc(C2CC(c3cccc(C)c3)=NN2C(=O)CN2CCCCC2)cc1 (stereo not drawn)	41	-2
COc1ccc(-c2c(-c3ccc(O)cc3O)n[nH]c2C)cc1	35	12
COc1ccc(OCCCC(=O)Nc2cccc(C)c2C)cc1	-3	0
c1ccc(CN2CCc3nc(Nc4ccc5c(c4)OCCO5)ncc3C2)cc1	32	-4
O=C(Nc1cccc(C(F)(F)F)c1)c1scc2c1CCCC2	-78	-2
Cc1cc(C(=O)NCCn2ncc3c(=O)n(Cc4ccc(F)cc4)cnc32)c(C)o1	-10	-9
CN(C)S(=O)(=O)c1ccc(C(=O)NCc2cc(-c3ccc4c(c3)OCO4)on2)cc1	18	-3
O[C@@H]1C[C@H](c2ccc(Cl)cc2)N(CC2CCCCC2)C[C@H]1n1cc(C2CC2)nn1	-11	1
SMILES	mHTT-CaM PPI inh	Pf apPOL block
Cc1ccc(-n2cnc3cc(C(=O)NCc4ccco4)ccc32)c(C)c1	13	27
Cc1nc2c(C(=O)NC3CCCCC3C)cnn2c(C)c1Cc1ccccc1 (stereo not drawn)	16	-8
COc1cc(OC)c2c(-c3ccccc3)cc(=O)oc2c1C(CC(=O)N1CCOCC1)c1ccc(N(C)C)cc1 (stereo not drawn)	66*	-4
CCN1CCN(C2=NC(=O)/C(=C\c3ccc(OC)c(OC)c3)S2)CC1	6	-11
CN(CC(=O)N1N=C(c2cccn2C)CC1c1ccccc1)C(=O)C1CCC1 (stereo not drawn)	55*	0
COc1ccccc1/C=c1\sc2nc(=O)c(C)nn2c1=O	0	-3
O=[N+]([O-])c1cc(F)c(N2CCCC2)cc1N1CCCC1	59*	1
COc1ccc(Cl)cc1NC(=O)c1c(NCc2cccnc2)sc2c1CCCC2	79*	-18
Cc1cc2n(n1)CCC(=O)N2CCCC(=O)N1CCOCC1	2	-5
CC(C)(C)N=C1Nc2ncccc2NC12CCN(C(=O)c1cc(-c3cccs3)[nH]n1)CC2	57*	-3
c1ccc(-c2nnc3sc(C4CCCCC4)nn23)nc1	5	.
Cc1ccnc(NC(c2ccc([N+](=O)[O-])cc2)c2ccc3cccnc3c2O)c1 (stereo not drawn)	100*	-8
COc1ccc(NC(=O)N2CCC(n3c(-c4ccco4)nc4cccnc43)C2)cc1 (stereo not drawn)	16	0
Cn1ccc2c(-c3cccc4ccccc34)cc3c(c21)C1CCC3C1 (stereo not drawn)	1	-2
O=C(Nc1cc([N+](=O)[O-])ccc1C(=O)Nc1cccnc1)c1ccccc1	4	-1
CC(C)c1cc(C2CCCN2C(=O)Cc2cccc(F)c2)no1 (stereo not drawn)	7	-6
COC1=CCC2([N+](=O)[O-])CN(Cc3ccccc3)CC1([N+](=O)[O-])C2 (stereo not drawn)	-12	-2
CCOc1ccc(-c2csc(Nc3ccccn3)n2)cc1	13	4
CCC(C)NC(=O)c1cnn2c(C)c(Cc3cccc(Cl)c3)c(C)nc12 (stereo not drawn)	82*	-6
O=S(=O)(Nc1ccccc1F)c1ccc2[nH]c3c(c2c1)CCCC3	56*	-6
C#CCN1C(=O)S/C(=C\c2cn(CC(=O)N3CCOCC3)c3ccccc23)C1=O	75*	-3
COc1ccccc1C1CC(c2ccc(F)cc2)=NN1C(=O)CN1CCCCC1 (stereo not drawn)	100*	0
CC(=O)c1cccc(NS(=O)(=O)c2ccc3[nH]c4c(c3c2)CCCCC4)c1	99*	-4
CC(C(=O)Nc1cc(Cl)ccc1C#N)n1nc(-c2ccc(F)cc2)ccc1=O (stereo not drawn)	-5	-6
CCC1CCCCN1C/C=C/c1ccc(N(C)C)cc1 (stereo not drawn)	68*	-7
SMILES	mHTT-CaM PPI inh	Pf apPOL block
COc1ccc(-c2csc(Nc3ccc(C)c(Cl)c3)n2)cc1F	88*	-1
CCOc1ccc(/C=C(\C#N)c2nc3ccc(C)cc3[nH]2)cc1	19	0
CC(=O)Nc1ccc2c(c1)ncn2-c1ccccc1	3	0
CSc1nc2n(n1)C(c1ccc(F)cc1)C1=C(CC(C)(C)CC1=O)N2 (stereo not drawn)	-2	-1
COc1cccc(C2C3=C(CC(C)(C)CC3=O)Nc3ccccc3N2C(=O)C(F)(F)F)c1 (stereo not drawn)	8	-4
CCOc1ccc(CN2CCc3nc(Nc4ccc5c(c4)OCCO5)ncc3C2)cc1OC	53*	3
N/C(=N\OS(=O)(=O)c1ccc(Cl)cc1)c1ccccn1	+	4
CC(=O)c1ccc(N2CCN(C(=O)c3cc([N+](=O)[O-])ccc3N3CCOCC3)CC2)c(F)c1	-7	-3
Cc1ccccc1-c1ccc(CN2C(C(C)C)C(=O)N(Cc3cn(CCC4OCCO4)nn3)CCS2(=O)=O)cc1 (stereo not drawn)	71*	-5
Cc1[nH]c(C(=O)N2CCC(CC(=O)NCCCN3CCCCC3)CC2)c(C)c1C	7	2
COc1ccc(OC)c(NC(=O)c2cc(S(=O)(=O)NCCN3CCOCC3)ccc2F)c1	2	-2
COc1cccc(C(CC(=O)NCC(OC)OC)NS(=O)(=O)c2ccc(C)cc2)c1OC (stereo not drawn)	-6	-4
COc1cc(O)c(C(CCN2CCCC(C)C2)c2ccc(N(C)C)cc2)c(OC)c1 (stereo not drawn)	55*	7
O=C(NCCN1CCCCCC1)c1ccc2c(c1)NC(=O)C1CCCCN21 (stereo not drawn)	11	1
O=C(Nc1nc(-c2ccccn2)cs1)c1ccc(Oc2ccccc2)cc1	94*	-5
Cc1cccc(CNC(=O)C2CC(=O)N(c3ccc4c(c3)CCN4C(=O)C3CC3)C2)c1 (stereo not drawn)	6	0
Cc1ccc(O)c(N=Cc2ccc(Cl)c([N+](=O)[O-])c2)c1	23	0
CCNc1ccc(Br)cc1-c1nc2ccccc2n(CC)c1=O	52*	-1
CC(C)N(Cc1c[nH]c2ccccc12)C(=O)Nc1ccc(Cl)c(Cl)c1	68*	-16
CCc1cc(C2CCCN2C(=O)c2c(Br)cnn2C)on1 (stereo not drawn)	-5	-5
O=[N+]([O-])c1cc([N+](=O)[O-])c2cccnc2c1N1CCOCC1	20	5
COc1cc(C2=NOC(C(=O)Nc3ccc4c(c3)OCO4)C2)cc(OC)c1OC (stereo not drawn)	60*	-5
